Measurements taken from the supplement of paper PMC11383364.
± gives the standard deviation of the averaged measurements.

What follows are molecules tested on SUM149 (assay: percent difference in area under dose-response curve of relative cell number, RPMI vs HPLM; higher = drug relatively more effective in HPLM than RPMI (negative = less effective in HPLM)). Settings: treatment time: 72 h; dose range: 10-point, 1 nM to 20 µM; media compared: RPMI vs HPLM.

First: CNCCC(Oc1ccc(C(F)(F)F)cc1)c1ccccc1 (centres undefined) [Fluoxetine]
Second: CO[C@@H](C(=O)N1Cc2[nH]nc(NC(=O)c3ccc(N4CCN(C)CC4)cc3)c2C1)c1ccccc1 [Danusertib]
The “percent difference in area under dose-response curve” value (from here on “percent difference in area”) of the first is higher: 0.518% for the first, -17.3% for the second.

Going from CC(C)C[C@@H](C(=O)N[C@H](C(=O)OC1CCCC1)c1ccccc1)[C@H](O)C(=O)NO to O=C(/C=C/c1cccnc1)NCCCCC1CCN(C(=O)c2ccccc2)CC1, the “percent difference in area” value falls from -3.27% to -32.8%.

Compared with O=c1[nH]c(=O)n(C2CCCO2)cc1F (centres undefined) [Ftorafur], C[C@@H](Oc1cc(-c2cnn(C3CCNCC3)c2)cnc1N)c1c(Cl)ccc(F)c1Cl [Crizotinib] is lower in “percent difference in area” value: -2.37% for the first, -5.74% for the second.

Compared with Nc1nc2c(c(=O)[nH]1)C[C@@H](CCc1ccc(C(=O)N[C@@H](CCC(=O)O)C(=O)O)cc1)CN2 [Lometrexol], Cc1nc(=O)c2cc(CN(C)c3ccc(C(=O)N[C@@H](CCC(=O)O)C(=O)O)s3)ccc2[nH]1 [Raltitrexed] is higher in “percent difference in area” value: -68% for the first, 0.127 ± 13% for the second.

Going from C=CS(=O)(=O)NC1CCN(C(=O)CNc2cc(I)c(Cl)cc2OC)CC1 [KRas_G12C_inhibitor_9] to C=CC(=O)Nc1cccc(Nc2nc(Nc3ccc(NC4CN(CCF)C4)cc3OC)ncc2C(F)(F)F)c1, the “percent difference in area” value rises from -1.74% to 10.4%.

Compared with Nc1nccc(Oc2ccc(NC(=O)c3c[nH]cc(-c4ccc(F)cc4)c3=O)cc2F)c1Cl, Cc1ccc(F)c(NC(=O)Nc2ccc(-c3cccc4[nH]nc(N)c34)cc2)c1 [Linifanib] is higher in “percent difference in area” value: -4.65% for the first, 0.938% for the second.

Going from CC(=O)c1c(C)c2cnc(Nc3ccc(N4CCNCC4)cn3)nc2n(C2CCCC2)c1=O to Cc1nc(N)sc1-c1ccnc(Nc2ccc(N3CCOCC3)cc2)n1, the “percent difference in area” value rises from -11.4% to 11%.

First: Cc1nc(Nc2n[nH]c3c2CN(C(=O)N[C@H](CN(C)C)c2ccccc2)C3(C)C)c2sccc2n1
Second: C=CC(=O)Nc1cc(Nc2nccc(-c3cn(C)c4ccccc34)n2)c(OC)cc1N(C)CCN(C)C
The “percent difference in area” value of the first is lower: -62.7% for the first, 1.9% for the second.

First: C[C@@H]1CN(CC(=O)Nc2ccc3c(c2)Cc2cccc(-c4cc(=O)cc(N5CCOCC5)o4)c2S3)C[C@H](C)O1
Second: COc1ccc(-c2ccc3c(N4CCOCC4)nc(N4C[C@@H](C)O[C@@H](C)C4)nc3n2)cc1CO
The “percent difference in area” value of the first is lower: -5.04% for the first, -2.21% for the second.

First: CNC(=O)c1cc(Oc2ccc(NC(=O)Nc3cc(C(C)(C)C)nn3-c3ccc4ncccc4c3)c(F)c2)ccn1
Second: Cc1ccc(-n2nc(C(C)(C)C)cc2NC(=O)Nc2ccc(OCCN3CCOCC3)c3ccccc23)cc1
The “percent difference in area” value of the first is lower: -8.43% for the first, -3.95% for the second.

Going from Nc1nc(=S)c2[nH]cnc2[nH]1 [6_Thioguanine] to Nc1ncn([C@@H]2O[C@H](CO)[C@@H](O)[C@H]2O)c(=O)n1 [Azacitidine], the “percent difference in area” value rises from -37.9% to -13.8%.

First: COc1cccc2c1C(=O)c1c(O)c3c(c(O)c1C2=O)C[C@@](O)(C(=O)CO)C[C@@H]3O[C@H]1C[C@H](N)[C@@H](O)[C@H](C)O1 [Epirubicin_HCl]
Second: COC(=O)c1ccc2c(c1)NC(=O)/C2=C(\Nc1ccc(N(C)C(=O)CN2CCN(C)CC2)cc1)c1ccccc1
The “percent difference in area” value of the first is lower: -23.5% for the first, 3.26% for the second.

Compared with COc1cc2nccc(Oc3ccc(NC(=O)Nc4cc(C)on4)c(Cl)c3)c2cc1OC [Tivozanib], COc1cc(Nc2ncc(F)c(Nc3ccc4c(n3)NC(=O)C(C)(C)O4)n2)cc(OC)c1OC is lower in “percent difference in area” value: 7.69% for the first, 6.12% for the second.

Going from CNCc1ccc(-c2[nH]c3cc(F)cc4c3c2CCNC4=O)cc1 [Rucaparib] to Cc1cnc(-c2ccccc2C(C)C)nc1NCc1ccc(-n2ccnn2)cc1, the “percent difference in area” value rises from -14.3% to -3.5%.

First: CN(C)CCCn1cc(C2=C(c3c[nH]c4ccccc34)C(=O)NC2=O)c2ccccc21
Second: Cc1ccc(C(=O)N(CCCN)[C@@H](c2oc3cc(Cl)ccc3c(=O)c2Cc2ccccc2)C(C)C)cc1
The “percent difference in area” value of the first is higher: 0.14% for the first, -42.1% for the second.

Compared with CN(Cc1cnc2nc(N)nc(N)c2n1)c1ccc(C(=O)N[C@@H](CCC(=O)O)C(=O)O)cc1 [Abitrexate], Cn1c(=O)c(F)c(Nc2ccc(I)cc2F)c2c(=O)n(C[C@@H](O)CO)cnc21 is lower in “percent difference in area” value: -8.44% for the first, -12.9% for the second.

Compared with CC(C)c1onc(-c2c(Cl)cccc2Cl)c1COc1ccc(/C=C/c2cccc(C(=O)O)c2)c(Cl)c1, C#Cc1cccc(Nc2ncnc3cc(OCCOC)c(OCCOC)cc23)c1 [Erlotinib_HCl] is lower in “percent difference in area” value: 7.59% for the first, -0.149% for the second.
